# According to the supplement of paper PMC11732987, “Enantioselective OTUD7B fragment discovery through chemoproteomics screening and high-throughput optimisation” (Communications Chemistry, 2025):
# A number with no mark means an inactive call.
# What was measured:
# Experiment in all cases: log2 ratio of Biotin-Ahx-Ub-VS probe labelling (compound/DMSO); higher = less target engagement, active = hit call of the paper (q ≤ 0.05, log2 ratio ≤ -1)
# Conditions in all cases: treatment time: 3 h
# [1] = compound: CN(Cc1cccc(Br)c1)C(=O)CCl
# Outline: (§1)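 For activity-based profiling, 495 µg portions of HEK293T lysate in Tris/CHAPS/IGEPAL buffer with protease inhibitors were treated in triplicate with compound at 50 or 200 µM or with DMSO for 3 h. A 1 h incubation with Biotin-Ahx-Ub-VS (0.5 µM final) followed, then NeutrAvidin enrichment, LysC and trypsin digestion and diaPASEF LC-MS/MS. The compound/DMSO base-two log ratios were averaged from median-normalised label-free quantities using an unpaired t-test. Proteins needed at least 2 unique peptides to be included.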
# [2] = compound: CN(Cc1cccc(OCc2ccccc2C)c1)C(=O)CCl
# Outline: as §1
# [3] = compound: CN(Cc1ccccc1)C(=O)CCl
# Outline: as §1
# [4] = compound: COc1ccc(CN(C)C(=O)CCl)cc1
# Outline: as §1
# [5] = compound: COc1cccc(CN(CCCc2ccccc2)C(=O)CCl)c1
# Outline: as §1
# [6] = compound: ClCC(=O)N1CCc2cc(Cl)c(Cl)cc2C1
# Outline: as §1
# [7] = compound: ClCC(=O)N1CCc2nc(ncc2C1)-c1ccccc1
# Outline: as §1
# [8] = compound: ClCC(=O)N1CCc2nocc2C1
# Outline: as §1
# [9] = compound: ClCC(=O)N1CCc2scc(Br)c2C1
# Outline: as §1
# [10] = compound: ClCC(=O)NC(C1CCCC1)c1cccs1
# Outline: as §1
# [11] = compound: ClCC(=O)NC1CCCc2ccccc12
# Outline: as §1
# [12] = compound: ClCC(=O)NC1CCOc2ccc(Cl)cc12
# Outline: as §1
# [13] = compound: ClCC(=O)NC1CCSc2ccccc12
# Outline: as §1
# [14] = compound: ClCC(=O)N[C@H]1CCCc2ccccc12
# Outline: as §1
# [15] = compound: Fc1ccc(N2CCN(c3nc4c(CN(C(CCl)=O)CC4)cn3)CC2)cc1.Cl.Cl
# Outline: as §1
# Sequence of UniProt Q9Y5K5 (Q9Y5K5 whole entry): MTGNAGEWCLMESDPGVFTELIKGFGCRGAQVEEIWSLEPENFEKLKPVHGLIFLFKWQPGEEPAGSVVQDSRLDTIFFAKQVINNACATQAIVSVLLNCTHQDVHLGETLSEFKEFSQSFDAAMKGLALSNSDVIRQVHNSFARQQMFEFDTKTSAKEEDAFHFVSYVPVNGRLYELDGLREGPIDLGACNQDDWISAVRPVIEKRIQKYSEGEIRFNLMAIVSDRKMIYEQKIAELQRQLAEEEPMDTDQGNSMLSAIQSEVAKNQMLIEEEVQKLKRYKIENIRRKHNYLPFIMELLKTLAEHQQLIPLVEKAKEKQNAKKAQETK
# Sequence of UniProt Q96FW1 (Q96FW1 whole entry): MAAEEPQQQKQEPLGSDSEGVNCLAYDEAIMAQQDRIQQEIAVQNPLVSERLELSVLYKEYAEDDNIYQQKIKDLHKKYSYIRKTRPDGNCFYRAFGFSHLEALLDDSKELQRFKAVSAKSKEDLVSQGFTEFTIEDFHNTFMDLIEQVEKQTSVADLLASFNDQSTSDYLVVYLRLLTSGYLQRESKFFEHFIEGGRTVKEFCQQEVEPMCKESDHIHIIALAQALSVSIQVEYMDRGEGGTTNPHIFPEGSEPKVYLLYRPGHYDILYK
# Sequence of UniProt Q96JH7 (Q96JH7 whole entry): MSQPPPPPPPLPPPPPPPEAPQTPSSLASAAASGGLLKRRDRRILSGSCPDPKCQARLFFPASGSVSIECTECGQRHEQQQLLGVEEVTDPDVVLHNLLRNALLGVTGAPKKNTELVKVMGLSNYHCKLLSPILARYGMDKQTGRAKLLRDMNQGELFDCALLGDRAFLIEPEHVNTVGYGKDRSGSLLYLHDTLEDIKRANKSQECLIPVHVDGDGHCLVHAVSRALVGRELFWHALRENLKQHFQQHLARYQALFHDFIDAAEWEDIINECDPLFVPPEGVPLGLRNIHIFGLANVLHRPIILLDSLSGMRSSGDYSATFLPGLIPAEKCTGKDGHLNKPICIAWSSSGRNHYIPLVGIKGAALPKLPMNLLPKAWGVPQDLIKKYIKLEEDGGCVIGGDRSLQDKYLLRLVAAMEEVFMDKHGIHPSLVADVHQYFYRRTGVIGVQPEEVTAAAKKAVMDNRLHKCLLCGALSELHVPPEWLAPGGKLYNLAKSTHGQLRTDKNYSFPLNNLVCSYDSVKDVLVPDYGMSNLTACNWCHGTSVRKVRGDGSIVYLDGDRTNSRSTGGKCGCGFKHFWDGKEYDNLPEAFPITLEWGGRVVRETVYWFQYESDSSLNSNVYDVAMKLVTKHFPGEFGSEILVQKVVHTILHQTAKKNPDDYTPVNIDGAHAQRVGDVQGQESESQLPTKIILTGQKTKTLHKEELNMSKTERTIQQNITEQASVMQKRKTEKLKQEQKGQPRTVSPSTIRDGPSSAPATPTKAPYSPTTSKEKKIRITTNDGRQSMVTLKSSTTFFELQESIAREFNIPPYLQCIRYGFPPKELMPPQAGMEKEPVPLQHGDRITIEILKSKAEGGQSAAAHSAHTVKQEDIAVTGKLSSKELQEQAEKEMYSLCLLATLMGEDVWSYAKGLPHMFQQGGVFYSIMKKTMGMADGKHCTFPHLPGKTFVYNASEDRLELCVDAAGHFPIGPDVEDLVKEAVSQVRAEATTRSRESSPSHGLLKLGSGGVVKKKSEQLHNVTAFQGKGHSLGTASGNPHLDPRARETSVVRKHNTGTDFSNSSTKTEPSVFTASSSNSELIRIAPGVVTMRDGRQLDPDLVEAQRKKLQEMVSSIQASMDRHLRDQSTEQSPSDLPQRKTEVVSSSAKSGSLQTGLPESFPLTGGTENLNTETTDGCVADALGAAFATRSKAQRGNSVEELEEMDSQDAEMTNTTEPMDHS
# Sequence of UniProt P51665 (P51665 whole entry): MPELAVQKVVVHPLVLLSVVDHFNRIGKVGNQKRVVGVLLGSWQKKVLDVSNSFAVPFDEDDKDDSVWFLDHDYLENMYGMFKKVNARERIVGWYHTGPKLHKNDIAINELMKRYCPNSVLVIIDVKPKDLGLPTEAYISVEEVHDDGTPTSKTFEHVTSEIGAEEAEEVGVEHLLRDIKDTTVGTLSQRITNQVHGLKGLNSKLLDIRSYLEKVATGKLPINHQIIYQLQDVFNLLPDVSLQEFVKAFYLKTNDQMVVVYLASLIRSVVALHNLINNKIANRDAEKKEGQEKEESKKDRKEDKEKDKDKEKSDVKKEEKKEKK
# Sequence of UniProt Q70EL1 (Q70EL1 whole entry): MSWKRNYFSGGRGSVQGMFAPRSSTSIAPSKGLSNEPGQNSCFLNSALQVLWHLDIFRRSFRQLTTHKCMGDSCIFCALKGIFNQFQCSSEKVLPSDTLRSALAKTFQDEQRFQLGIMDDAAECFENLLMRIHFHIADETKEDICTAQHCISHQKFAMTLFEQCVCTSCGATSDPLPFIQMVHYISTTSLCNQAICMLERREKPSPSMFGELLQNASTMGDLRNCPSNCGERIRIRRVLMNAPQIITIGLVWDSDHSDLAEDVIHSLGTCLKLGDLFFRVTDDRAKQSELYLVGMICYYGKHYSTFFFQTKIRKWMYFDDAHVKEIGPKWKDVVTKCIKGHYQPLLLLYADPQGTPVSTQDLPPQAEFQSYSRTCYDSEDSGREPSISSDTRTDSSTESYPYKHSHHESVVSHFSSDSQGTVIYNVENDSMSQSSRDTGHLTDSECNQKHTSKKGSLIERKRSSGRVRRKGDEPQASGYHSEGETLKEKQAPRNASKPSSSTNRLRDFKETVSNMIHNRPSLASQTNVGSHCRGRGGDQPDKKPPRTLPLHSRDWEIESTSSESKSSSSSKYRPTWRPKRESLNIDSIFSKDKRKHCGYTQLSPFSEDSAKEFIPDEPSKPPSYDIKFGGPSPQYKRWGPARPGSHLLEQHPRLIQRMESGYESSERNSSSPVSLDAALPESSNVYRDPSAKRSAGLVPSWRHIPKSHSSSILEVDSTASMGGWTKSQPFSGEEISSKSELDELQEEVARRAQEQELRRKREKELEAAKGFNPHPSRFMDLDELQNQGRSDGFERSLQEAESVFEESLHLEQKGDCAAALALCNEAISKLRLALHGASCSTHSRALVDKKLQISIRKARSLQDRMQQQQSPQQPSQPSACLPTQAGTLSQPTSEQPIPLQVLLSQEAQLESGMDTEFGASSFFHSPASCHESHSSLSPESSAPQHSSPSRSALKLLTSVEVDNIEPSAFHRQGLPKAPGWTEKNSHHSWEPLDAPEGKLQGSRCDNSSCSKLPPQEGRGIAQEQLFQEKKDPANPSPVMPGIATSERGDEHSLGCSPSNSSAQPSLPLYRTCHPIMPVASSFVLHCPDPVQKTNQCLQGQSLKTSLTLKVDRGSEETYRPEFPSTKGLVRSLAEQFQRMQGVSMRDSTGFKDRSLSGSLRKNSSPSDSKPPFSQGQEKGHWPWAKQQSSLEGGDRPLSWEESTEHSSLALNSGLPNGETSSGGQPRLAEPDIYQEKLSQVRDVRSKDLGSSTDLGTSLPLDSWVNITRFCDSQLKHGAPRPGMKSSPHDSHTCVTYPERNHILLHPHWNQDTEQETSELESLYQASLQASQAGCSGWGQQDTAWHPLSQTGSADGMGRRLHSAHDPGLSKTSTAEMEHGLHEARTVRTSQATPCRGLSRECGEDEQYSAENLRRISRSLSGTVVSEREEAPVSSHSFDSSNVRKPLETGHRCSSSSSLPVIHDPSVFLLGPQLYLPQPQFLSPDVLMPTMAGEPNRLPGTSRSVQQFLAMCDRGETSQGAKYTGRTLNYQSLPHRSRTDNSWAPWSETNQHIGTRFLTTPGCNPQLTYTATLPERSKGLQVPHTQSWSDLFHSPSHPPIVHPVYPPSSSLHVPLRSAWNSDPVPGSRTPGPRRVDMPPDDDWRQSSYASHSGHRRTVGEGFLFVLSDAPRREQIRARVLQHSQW
# Sequence of UniProt Q53GS9 (Q53GS9 whole entry): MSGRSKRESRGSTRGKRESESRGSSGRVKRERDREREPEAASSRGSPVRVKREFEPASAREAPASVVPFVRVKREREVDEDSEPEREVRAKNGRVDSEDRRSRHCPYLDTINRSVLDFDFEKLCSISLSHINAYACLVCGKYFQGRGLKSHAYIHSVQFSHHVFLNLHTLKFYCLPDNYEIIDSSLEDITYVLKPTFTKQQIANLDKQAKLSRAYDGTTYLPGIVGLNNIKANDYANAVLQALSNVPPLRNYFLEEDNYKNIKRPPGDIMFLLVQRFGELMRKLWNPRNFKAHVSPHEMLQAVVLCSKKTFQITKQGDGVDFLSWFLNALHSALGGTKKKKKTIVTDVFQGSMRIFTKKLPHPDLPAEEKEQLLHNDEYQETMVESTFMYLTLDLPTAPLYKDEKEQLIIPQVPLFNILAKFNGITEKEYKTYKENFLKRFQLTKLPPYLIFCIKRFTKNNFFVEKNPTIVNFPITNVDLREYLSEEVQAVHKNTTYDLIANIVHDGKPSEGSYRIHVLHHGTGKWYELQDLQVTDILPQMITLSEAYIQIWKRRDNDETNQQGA
# Sequence of UniProt O00303 (O00303 whole entry): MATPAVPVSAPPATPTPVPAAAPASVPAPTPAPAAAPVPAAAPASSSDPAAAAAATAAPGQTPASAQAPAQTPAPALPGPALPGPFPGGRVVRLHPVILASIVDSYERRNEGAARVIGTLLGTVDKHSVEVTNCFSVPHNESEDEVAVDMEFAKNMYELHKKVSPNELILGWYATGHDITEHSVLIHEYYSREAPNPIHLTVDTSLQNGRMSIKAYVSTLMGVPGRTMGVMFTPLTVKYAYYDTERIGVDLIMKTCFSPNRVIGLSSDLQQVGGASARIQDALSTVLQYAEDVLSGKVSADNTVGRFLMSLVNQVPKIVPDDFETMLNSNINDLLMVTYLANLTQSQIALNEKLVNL
Target,log2 ratio of Biotin-Ahx-Ub-VS probe labelling ([1]; compound concentration: 50uM),log2 ratio of Biotin-Ahx-Ub-VS probe labelling ([1]; compound concentration: 200uM),log2 ratio of Biotin-Ahx-Ub-VS probe labelling ([2]; compound concentration: 50uM),log2 ratio of Biotin-Ahx-Ub-VS probe labelling ([2]; compound concentration: 200uM),log2 ratio of Biotin-Ahx-Ub-VS probe labelling ([3]; compound concentration: 50uM),log2 ratio of Biotin-Ahx-Ub-VS probe labelling ([3]; compound concentration: 200uM),log2 ratio of Biotin-Ahx-Ub-VS probe labelling ([4]; compound concentration: 50uM),log2 ratio of Biotin-Ahx-Ub-VS probe labelling ([4]; compound concentration: 200uM),log2 ratio of Biotin-Ahx-Ub-VS probe labelling ([5]; compound concentration: 50uM),log2 ratio of Biotin-Ahx-Ub-VS probe labelling ([5]; compound concentration: 200uM),log2 ratio of Biotin-Ahx-Ub-VS probe labelling ([6]; compound concentration: 50uM),log2 ratio of Biotin-Ahx-Ub-VS probe labelling ([6]; compound concentration: 200uM),log2 ratio of Biotin-Ahx-Ub-VS probe labelling ([7]; compound concentration: 50uM),log2 ratio of Biotin-Ahx-Ub-VS probe labelling ([7]; compound concentration: 200uM),log2 ratio of Biotin-Ahx-Ub-VS probe labelling ([8]; compound concentration: 50uM),log2 ratio of Biotin-Ahx-Ub-VS probe labelling ([8]; compound concentration: 200uM),log2 ratio of Biotin-Ahx-Ub-VS probe labelling ([9]; compound concentration: 50uM),log2 ratio of Biotin-Ahx-Ub-VS probe labelling ([9]; compound concentration: 200uM),log2 ratio of Biotin-Ahx-Ub-VS probe labelling ([10]; compound concentration: 50uM),log2 ratio of Biotin-Ahx-Ub-VS probe labelling ([10]; compound concentration: 200uM),log2 ratio of Biotin-Ahx-Ub-VS probe labelling ([11]; compound concentration: 50uM),log2 ratio of Biotin-Ahx-Ub-VS probe labelling ([11]; compound concentration: 200uM),log2 ratio of Biotin-Ahx-Ub-VS probe labelling ([12]; compound concentration: 50uM),log2 ratio of Biotin-Ahx-Ub-VS probe labelling ([12]; compound concentration: 200uM),log2 ratio of Biotin-Ahx-Ub-VS probe labelling ([13]; compound concentration: 50uM),log2 ratio of Biotin-Ahx-Ub-VS probe labelling ([13]; compound concentration: 200uM),log2 ratio of Biotin-Ahx-Ub-VS probe labelling ([14]; compound concentration: 50uM),log2 ratio of Biotin-Ahx-Ub-VS probe labelling ([14]; compound concentration: 200uM),log2 ratio of Biotin-Ahx-Ub-VS probe labelling ([15]; compound concentration: 50uM),log2 ratio of Biotin-Ahx-Ub-VS probe labelling ([15]; compound concentration: 200uM)
USP25 (UniProt Q9UHP3),0.514,-1.46 (active),-1.05 (active),-0.67,-0.138,-0.338,-0.545,-0.345,0.265,-0.358,0.409,-0.517,-0.562,0.332,-0.946,-0.711,0.621,-0.242,-0.129,-0.557,-0.808,0.0737,0.221,0.509,-0.0574,-0.126,-0.809,-1.97 (active),0.382,-1.03
UCHL5 (UniProt Q9Y5K5),-0.213,-0.442,-0.735,-1.33 (active),-0.356,-0.432,-0.288,-0.317,-0.37,-1.17 (active),-0.0548,-1.36 (active),0.0333,-0.459,-0.287,-0.349,-0.0669,-0.74,-0.0991,-0.214,-0.182,-0.0853,-0.308,-0.472,0.0503,-0.365,-0.0983,-0.443,-0.226,-1.37 (active)
EIF3F (UniProt O00303),-0.146,-0.0144,-0.201,0.0399,0.12,0.117,-0.317,-0.0894,-0.0548,-0.0324,-0.117,-0.406,-0.18,0.268,-0.16,0.0551,-0.352,-0.162,0.0245,-0.0374,-0.228,0.0219,-0.17,0.0998,-0.0176,0.00311,-0.292,0.0431,0.028,0.0109
VCPIP1 (UniProt Q96JH7),-0.446,-0.887,-0.755,-1.2 (active),-0.563,-0.709,-0.548,-0.854,-0.299,-1.11 (active),-0.374,-0.407,-0.105,-0.284,-0.319,-0.484,-0.213,-0.677,-0.515,-0.426,-0.592,-1.1 (active),-0.668,-0.836,-0.427,-1.2 (active),-0.287,-0.962,-0.145,-0.737
USP54 (UniProt Q70EL1),0.085,-0.845,-1.29 (active),-0.985,-0.885,-0.551,-0.773,-2.33 (active),-0.358,-2.68 (active),-0.895,-2.65 (active),-0.823,-2.39 (active),-0.519,-1.77 (active),-0.124,-2.07 (active),0.0591,0.198,-0.548,0.0905,0.326,0.176,0.0467,0.0947,-1.58 (active),-0.206,-0.663,0.547
PSMD7 (UniProt P51665),-1.92,0.377,0.204,-0.694,0.305,1.21,-0.346,2.6,0.459,0.335,-1.17,0.126,-0.153,0.514,0.812,0.83,0.689,0.149,0.0697,0.463,-5.4,-0.933,-1.46,0.606,0.408,0.0589,1.77,0.0535,-0.177,-1.73
USP39 (UniProt Q53GS9),0.105,-0.535,-0.137,0.0162,-0.0746,0.0651,0.011,-0.086,0.17,0.063,0.017,-0.298,0.044,0.117,-0.102,-0.0827,-0.0611,-0.272,0.165,0.014,-0.167,-0.109,-0.269,-0.2,-0.0242,-0.138,0.0198,-0.0406,0.0915,-0.109
OTUB1 (UniProt Q96FW1),0.0635,0.0164,-0.366,0.0592,-0.0602,-0.159,-0.0667,-0.232,-0.125,-0.389,0.182,-0.161,-0.0139,-0.309,-0.139,-0.129,0.0181,-0.0887,0.00867,-0.00015,-0.212,-0.0215,-0.31,-0.319,0.00122,-0.246,0.0292,-0.0965,0.0783,-0.137
PRPF8 (UniProt Q6P2Q9),-0.00418,0.0824,-0.075,0.0126,-0.0842,0.108,0.0375,0.065,0.00751,0.0603,0.0965,0.0914,0.046,0.0608,-0.0702,0.00362,-0.00317,0.0413,0.122,-0.028,-0.0294,-0.0682,-0.217,-0.0207,0.0298,-0.0215,0.0787,-0.0553,-0.0417,-0.137
UniProt O00487,-0.27,-0.709,-0.154,-0.202,-0.0192,0.243,-0.0826,-0.0205,0.102,0.0842,-0.325,-0.335,-0.128,0.13,-0.239,-0.187,-0.175,-0.724,-0.101,-0.0832,-0.451,-0.117,-0.207,0.0311,0.124,-0.15,-0.0195,-0.0757,0.285,0.135
